Assay outcomes from PubChem BioAssay.
TcdB GH inh: blocks C. difficile toxin B glycohydrolase activity | P18177 | TcdB glycohydrolase enzymatic assay, plate reader | inhibition, % at 9.99 µM | hit rate 0.24% among 350,000 | AID 652162; in the data active means inhibition above about 10%
DUSP3 inh: DUSP3 (human) phosphatase inhibition; inhibition, % at 13.3 µM; AID 1654; hit rate 0.52% among 290,000; P51452; recombinant VHR phosphatase, pNPP absorbance; in the data active means inhibition above about 50%
Vc quorum ag: inducers of Vibrio cholerae quorum light production without autoinducers | AID 588436 | hit rate 0.16% among 350,000 | V. cholerae BH1578 lux reporter, luminescence, 6 h | activation, % at 18.7 µM; in the data active means activation mostly above about 9.7%, no sharp cut-off
CCHF vOTU inh-1: CCHFV vOTU protease inhibition; Pep-AMC fluorescence; inhibition, % at 11.5 µM; hit rate 0.55% among 370,000; AID 651958
SARS 3CLpro inh: SARS-CoV 3CLpro protease inhibition | P0C6X7 | recombinant SARS-CoV 3CLpro, quenched FRET peptide cleavage | inhibition, % at 6 µM | hit rate 0.14% among 290,000; in the data active means inhibition above about 12%
SSB-PriA inh: K. pneumoniae PriA-SSBct interaction inhibition. inhibition, % at 33 µM. hit rate 0.6% among 430,000. AlphaScreen SSBct-PriA binding, biotinylated peptide; in the data active means inhibition mostly above about 37%, no sharp cut-off; inactive means mostly below about 20%
CCHF vOTU inh-2: CCHFV vOTU protease inhibition, confirmation | shares compounds with CCHF vOTU inh-1 | Recombinant CCHFV vOTU, Pep-AMC fluorescence | inhibition, % at 11.5 µM | hit rate 17% among 1,900 | AID 686976
Hits are given with their value; - = inactive; . = not tested or not shown. The list is not random: actives were taken first. Their share in the collection is about 1.3%. Unless noted, no stated cut-off is given here; in the data, active means inhibition above about 30%; inactive means the rest.

SMILES	TcdB GH inh	DUSP3 inh	Vc quorum ag	CCHF vOTU inh-1	SARS 3CLpro inh	SSB-PriA inh	CCHF vOTU inh-2
COc1ccc(C(=O)CSc2nnc(CNc3ccc(C)cc3C)n2Cc2ccco2)cc1	.	-	-	-	-	-	.
NC(=O)c1ccc(NC(=O)COC(=O)c2ccccc2SCC(=O)N2CCCC2)cc1	-	.	-	32.9	.	.	-
Cc1nc(-c2ccccc2NC(=O)Cc2ccc(F)cc2F)cs1	.	.	.	.	.	-	.
Fc1ccc(OCCn2cnc(Cl)c2Cl)cc1	-	-	-	-	-	-	.
CCc1cccc(Nc2cc(C(=O)N3CCCCC3)nc3ccccc23)c1	.	.	.	.	.	-	.
Cc1[nH][nH]c(=O)c1C(c1c(C)[nH][nH]c1=O)c1cn(C)c2ccccc12	-	-	-	44.1	-	-	-
CC1=C(C(=O)N(C(C)C)C(C)C)CC(CC(=O)NC(c2ccccc2)c2ccccc2)C(=O)N1Cc1ccc(C(C)(C)C)cc1 (stereo unspecified)	-	.	.	35.3	.	.	-
O=c1cccnn1CCCNS(=O)(=O)c1ccc(OC(F)(F)F)cc1	.	.	.	.	.	-	.
Cc1cc(C)cc(OCC(=O)N2N=C(C(F)(F)F)CC2(O)C(C)(C)C)c1 (stereo unspecified)	.	-	-	30	-	49	-
Cc1ccc(-c2ccc(OCCNC(=O)c3ccccc3C(F)(F)F)nn2)cc1	.	.	.	.	.	-	.
O=[N+]([O-])c1c(Nc2ccccn2)cc(Cl)c2nonc12	-	-	-	113	-	-	94
CCCCCC(C)NC(=O)CN1C(=O)NC(C)(c2ccc3ccccc3c2)C1=O (stereo unspecified)	-	-	-	32.4	-	-	-
Cn1nnc2cc(NC(=O)N3CCN(c4ccccn4)CC3)ccc21	-	-	-	-	-	-	.
COc1ccc(C2=Nn3c(nnc3-c3ccccc3OC)SC2)cc1OC	.	-	-	-	-	-	.
N#CC1C(SCC(=O)NC2CC2)=NC2=C(C(=O)CCC2)C1c1ccco1 (stereo unspecified)	.	.	.	.	.	-	.
COc1ccccc1C=NN=C(NN=Cc1ccccc1OC)NN=Cc1ccccc1OC	-	.	-	69.0	.	-	-
COc1cc(/C=C2/C(=O)NN(c3ccc(Cl)c(Cl)c3)C2=O)cc([N+](=O)[O-])c1O	-	-	-	38	-	-	-
O=C(CCn1c(=S)oc2ccccc21)NC1CCCCCCC1	-	-	-	32.1	-	-	-
COc1cc(Br)c(C(=O)c2nccc3cc(OC)c(OC)cc23)cc1OC	-	-	-	111.0	-	-	90.0
CC1(C)C(=O)NCCN1C(=O)c1ccc2ncsc2c1	.	.	.	.	.	-	.
Brc1ccc2nc(N3CCN(c4nc5ccccc5s4)CC3)sc2c1	.	.	.	.	.	-	.
O=C1CC(N2CCN(c3ccccn3)CC2)C(=O)N1CC(c1ccccc1)c1ccccc1 (stereo unspecified)	.	-	-	37.9	-	-	-
CCN(CC)CCN(C(=O)CCS(=O)(=O)c1ccccc1)c1nc2cc3c(cc2s1)OCO3	-	-	-	-	-	-	.
NCC1(c2ccccc2)CCOCC1	.	.	.	.	.	-	.
COc1cc(NC(=O)COC(=O)CNC(=O)C23CC4CC(CC(C4)C2)C3)cc(OC)c1	-	.	-	-	.	-	.
SMILES	TcdB GH inh	DUSP3 inh	Vc quorum ag	CCHF vOTU inh-1	SARS 3CLpro inh	SSB-PriA inh	CCHF vOTU inh-2
O=C(Cc1ccccc1)NNc1ccc2ccccc2c1	-	-	-	-	-	-	.
COc1c2c(c(OC)c3c1c(=O)c1ccccc1n3C)OCO2	-	.	-	54.2	.	-	-
CCCCCCCCN1C(=O)[C@@H](CC(=O)N2CCCCC2)C[C@@]2(C(=O)OC)C1=C[C@H](C(C)C)O[C@@H]2C1CC1	.	.	.	31.6	.	.	-
Cc1nn(C)cc1C1C(C#N)=C(N)N(c2ccc(F)c([N+](=O)[O-])c2)C2=C1C(=O)CCC2 (stereo unspecified)	.	-	-	30	-	-	-
CCC(=O)N1CCN(c2ccc(NC(=S)NC(=O)c3cc4ccccc4o3)cc2)CC1	-	-	-	33.6	-	-	-
CCCCCCCCn1c(NS(=O)(=O)c2ccc3ccccc3c2)c(S(=O)(=O)c2ccc(C)cc2)c2nc3ccccc3nc21	.	.	.	.	.	-	.
O=C1C2CCCN2C(c2cccs2)N1c1ccc(Cl)cc1 (stereo unspecified)	.	-	-	31	-	-	-
COc1ccc2c(OC)cc(=O)n(C)c2c1	.	-	-	-	-	-	.
CN1C(C(=O)Nc2cccc(O)c2)=CC(c2cccs2)=NS1(=O)=O	-	-	-	32.6	-	-	-
CS(=O)(=O)N1CCC(C(=O)NCC#CCOc2ccc3c(c2)OCO3)CC1	.	.	.	.	.	-	.
O=C(N/N=C/c1ccc(F)cc1)c1ccc(OCc2ccccc2)cc1	-	-	-	-	-	-	.
CCc1nc2c(OCCC3CCCCC3)cccn2c1N(C)C(=O)COc1ccccc1	-	.	-	36.3	.	.	-
O=C(/C=C/c1cccc(Cl)c1)OCC(=O)c1ccc[nH]1	-	.	-	34.9	.	.	-
CCOc1cc(C)c(S(=O)(=O)N[C@@H](C)CC)cc1C(C)C	.	.	.	.	.	-	.
COC(=O)[C@@]12C[C@@H](CC(=O)NCc3ccc(OC)c(OC)c3)C(=O)N(CCc3ccc(OC)c(OC)c3)C1=CCC(C)(C)C2	-	.	.	31	.	.	-
CN(C)c1cccc2c1c(NS(=O)(=O)c1cn(C)cn1)nn2C	-	-	-	52	-	-	50
O=c1[nH]c(Nc2ccccc2Cl)cc2ccccc12	-	.	-	94.1	.	-	-
CCCCCCCCN1C(=O)[C@@H](CC(=O)NCCC(C)C)C[C@@]2(C(=O)OC)C1=C[C@H](C(C)C)O[C@@H]2C1CC1	.	.	.	34.5	.	.	-
Cc1cc(C(=O)NN=Cc2ccc([N+](=O)[O-])s2)c2ccccc2n1	.	.	.	.	.	-	.
COc1ccc(-n2c3nc4ccccc4nc3c3c(=N)oc(C)nc32)cc1	.	-	-	68.7	-	-	35.8
COc1cc(/C=N/NC(=O)C(Cc2c[nH]c3ccccc23)NC(=O)OCc2ccccc2)cc([N+](=O)[O-])c1O (stereo unspecified)	.	-	-	35.0	-	.	-
COc1c2ccc(C(=O)N3CCc4ncncc4C3)cc2nn1C	.	.	.	.	.	-	.
CN(C)c1ccc2nsnc2c1[N+](=O)[O-]	-	-	-	-	-	-	.
Cc1ccc2nc(NC(=O)CSCC(=O)OCC(=O)c3ccccc3)sc2c1	.	-	-	35	-	-	-
O=C(NCCOc1ccccc1)c1ccc(C(F)(F)F)cc1	.	.	.	.	.	-	.
SMILES	TcdB GH inh	DUSP3 inh	Vc quorum ag	CCHF vOTU inh-1	SARS 3CLpro inh	SSB-PriA inh	CCHF vOTU inh-2
CCOc1cc(C2C(C#N)=C(N)OC(C)=C2C(C)=O)c(Br)c(Br)c1OC(C)C (stereo unspecified)	.	-	-	.	-	-	.
Cc1cccc(Cn2c(C(=O)OC(C)C)cc3c2ccn3C)c1	.	-	-	35.0	-	-	-
O=C(NCCc1c[nH]c2ccccc12)c1cc(=O)c(OCc2ccccc2)co1	.	.	.	.	.	-	.
Cc1cc(/C=C2\C(=O)NC(=O)N(C)C2=O)c(C)n1-c1ccc2c(c1)OCO2	.	-	-	34	-	-	-
O=c1oc2ccccc2c(N2CCCC2)c1[N+](=O)[O-]	-	-	-	31	-	-	-
COc1cccc(CN(C)C(=O)CSCC(=O)Nc2cc(C)on2)c1OC	-	.	-	-	.	-	.
